# Where “and” joins values, the source holds several entries; their conditions need not be identical. Equal entries are not always repeated. Unmarked numbers belong to inactive results. Inconclusive results are not listed. Where a call stands in place of a potency, no number is given. Calls of active or inactive are those of the source. Unless noted, calls come from the whole dose curve; as a rule, active = well fitted curve in the direction sought with a large enough effect in the repeat runs; inconclusive = weak or mixed curves; inactive = no such curve, though single readings can be large; an effect the other way counts as inactive or inconclusive.
# Assays:
# [1] = qHTS assay to identify small molecule antagonists of the estrogen receptor alpha (ER-alpha) signaling pathway using the BG1 cell line in the presence of 0.1 nM 17-beta-estradiol - cell viability counter screen (AID 1259241); note: nearly all actives have a fitted effect of over 40% in size
# Summary of the method: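 Cells were plated and left 24 hr, compounds in DMSO were pinned in, 17beta-estradiol was added to 0.1 nM final, and after 22 hr CellTiter-Fluor reagent was added for 30 min before fluorescence was read.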
# [2] = qHTS assay to identify small molecule antagonists of the androgen receptor (AR) signaling pathway using the MDA cell line in the presence of 0.5 nM R1881 - cell viability counter screen (AID 1259242); note: nearly all actives have a fitted effect of over 45% in size
# Summary of the method: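 R1881 at 0.5 nM final stimulated MDA-kb2 cells during 16 hr compound treatment at 37C. Cytotoxicity read: CellTiter-Fluor fluorescence after 30 min.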
# [3] = qHTS assay to identify small molecule HDAC inhibitors (AID 1259364); note: potency is the fitted concentration of half-maximal effect;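 note: wild-type HCT-116 cells with endogenous class I/II HDAC activity; nearly all actives have a fitted effect of over 45% in size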; for activity change, negative = inhibition: top concentration of the series differs between compounds
# Summary of the method: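 Relative class I and II HDAC activity is taken from the luminogenic signal in HCT-116 cells, with compound exposure 2 hr and reagent development 30 min at room temperature.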
# [4] = qHTS assay to identify small molecule HDAC inhibitors - cell viability counter screen (AID 1259365); note: series mostly up to about 92 µM; nearly all actives have a fitted effect of over 50% in size
# Summary of the method: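 Counter screen in wild-type HCT-116 cells: compounds dissolved in DMSO are pin-transferred onto overnight-plated cells and left 2hr at 37C. ATP-based CellTiter-Glo luminescence then measures viable cells.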
# [5] = qHTS assay to identify small molecule agonists of the sonic hedgehog signaling (Shh) pathway - cell viability counter screen (AID 1259366); note: nearly all actives have a fitted effect of over 50% in size; note: potency is the fitted concentration of half-maximal effect
# Summary of the method: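 Cells are plated at 2,000 per well and left 4hr at 37C, 5% CO2 before compound addition. After 23hr of treatment, CellTiter-Fluor reagent is added for 1hr at 37C and fluorescence is measured.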
# [6] = qHTS assay to identify small molecule antagonists of the sonic hedgehog signaling (Shh) pathway - cell viability counter screen (AID 1259367); note: nearly all actives have a fitted effect of over 55% in size; note: potency is the fitted concentration of half-maximal effect
# Summary of the method: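 After a 4 hr settling period, 3T3 Gli1-Luc cells were treated with DMSO-dissolved chemicals and conditioned medium, kept 24 hr at 37C in 5% CO2, and assayed for viability by CellTiter-Fluor fluorescence following 1 hr reagent incubation.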
# [7] = qHTS assay to identify small molecule agonists of the sonic hedgehog signaling (Shh) pathway (AID 1259368; calls by dose curve;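 note: NIH/3T3-derived 3T3Gli1-Luc cells carrying a stable Gli1-driven firefly luciferase reporter; series mostly up to about 92 µM; nearly all actives have a fitted effect of over 15% in size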)
# Summary of the method: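 Mouse fibroblast (NIH/3T3) reporter cells with stably integrated Gli1-Luc were treated 24 hr with compound; firefly luciferase luminescence served as the read-out.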
# [8] = qHTS assay to identify small molecule antagonists of the sonic hedgehog signaling (Shh) pathway (AID 1259369; calls by dose curve; note: nearly all actives have a fitted effect of over 45% in size; note: potency is the fitted concentration of half-maximal effect)
# Summary of the method: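 Conditioned medium drives Shh signalling in 3T3Gli1-Luc cells; compounds in DMSO co-applied, 24hr at 37 C, then luciferase luminescence.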
# [9] = qHTS assay to identify small molecule agonists of the androgen receptor (AR) signaling pathway in the presence of an antagonist - cell viability counter screen (AID 1259379);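 note: MDA-kb2 human breast cancer cells carrying an MMTV luciferase reporter; series mostly up to about 92 µM; nearly all actives have a fitted effect of over 25% in size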
# Summary of the method: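 A CellTiter-Fluor read-out measured viability of MDA-kb2 reporter cells (MMTV promoter with AR and GR response elements). Treatment: nilutamide 3.0uM final with compounds at 15 concentrations, 16 hr, 37C, 0% CO2.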
# [10] = qHTS assay to identify small molecule agonists of the estrogen receptor beta (ER-beta) signaling pathway - cell viability counter screen (AID 1259380); note: nearly all actives have a fitted effect of over 30% in size; note: potency is the fitted concentration of half-maximal effect
# Summary of the method: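 Cells used were ER-beta-UAS-bla HEK293T in medium with 2% charcoal-stripped FBS. They were treated for 16 hr at 37C. Viability came from CellTiter-Glo luminescence.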
# [11] = qHTS assay to identify small molecule antagonists of the estrogen receptor beta (ER-beta) signaling pathway - cell viability counter screen (AID 1259382); note: series mostly up to about 92 µM; nearly all actives have a fitted effect of over 55% in size
# Summary of the method: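 Agonist-stimulated (1nM E2) ER-beta-UAS-bla HEK293T cells are incubated with library compounds for 16 hr at 37C. Cell viability is then assessed in the reporter-assay wells by adding CellTiter-Glo and reading luminescence after 30 min.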
# [12] = molecular target: Estrogen receptor (Homo sapiens) (UniProt P03372); assay: qHTS assay to identify small molecule agonists of the estrogen receptor alpha (ER-alpha) signaling pathway in the presence of an antagonist (AID 1259383; calls by dose curve; note: top concentration of the series differs between compounds; nearly all actives have a fitted effect of over 15% in size)
# Estrogen receptor (Homo sapiens), sequence (P03372 whole entry, looked up): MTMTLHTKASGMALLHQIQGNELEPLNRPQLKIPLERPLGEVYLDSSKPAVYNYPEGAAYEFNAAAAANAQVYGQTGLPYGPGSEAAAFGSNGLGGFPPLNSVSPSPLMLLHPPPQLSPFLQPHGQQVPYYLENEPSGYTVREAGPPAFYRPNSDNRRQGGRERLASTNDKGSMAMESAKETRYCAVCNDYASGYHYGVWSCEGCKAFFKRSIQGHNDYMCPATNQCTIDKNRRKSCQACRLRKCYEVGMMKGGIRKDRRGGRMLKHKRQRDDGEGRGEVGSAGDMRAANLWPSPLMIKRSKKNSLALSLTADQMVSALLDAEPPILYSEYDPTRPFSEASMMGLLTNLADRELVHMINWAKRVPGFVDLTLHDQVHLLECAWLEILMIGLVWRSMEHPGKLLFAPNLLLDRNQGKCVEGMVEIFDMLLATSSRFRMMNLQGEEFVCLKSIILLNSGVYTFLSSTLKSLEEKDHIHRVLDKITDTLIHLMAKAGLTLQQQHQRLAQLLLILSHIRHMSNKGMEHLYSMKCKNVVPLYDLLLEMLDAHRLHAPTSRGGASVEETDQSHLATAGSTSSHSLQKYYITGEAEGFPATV
# Summary of the method: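 Using VM7Luc4E2 cells seeded 24hr before treatment, antagonist ICI-182,780 (10.0nM final) was added, followed by compounds at 15 concentrations. Plates incubated 22hr; ONE-Glo luminescence quantified reporter activity.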
# [13] = qHTS assay to identify small molecule agonists or antagonists of the thyroid stimulating hormone receptor (TSHR) signaling pathway - wild type cell line counter screen (AID 1259384; calls by dose curve)
# Summary of the method: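 Wild-type HEK293 cells were plated 18 h at 37 C/5% CO2, pin-dosed with compound plus Ro20-1724 medium, held 30 min at room temperature, then given cAMP-d2 and anti-cAMP-cryptate; fluorescence was read after 1 h. Fifteen concentrations, triplicate.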
# [14] = qHTS assay to identify small molecule phospholipidosis (PLD) inducers (AID 1259344; active = well fitted curve in the direction sought with a large enough effect; an effect the other way counts as inactive or inconclusive)
# Summary of the method: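 HepG2 cells grown on collagen I take up LipidTOX Red while exposed to compound for 24 h; after fixation they are imaged at 20x and pit metrics are extracted.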
# [15] = molecular target: Estrogen receptor beta (Homo sapiens) (UniProt Q92731); assay: qHTS assay to identify small molecule agonists of the estrogen receptor beta (ER-beta) signaling pathway (AID 1259377; active = well fitted activation curve with a large enough effect in the signal ratio in the repeat runs, not every such curve was filed as active; the % refers to the signal ratio)
# Estrogen receptor beta (Homo sapiens), sequence (Q92731 whole entry, looked up, the tested form may be a part): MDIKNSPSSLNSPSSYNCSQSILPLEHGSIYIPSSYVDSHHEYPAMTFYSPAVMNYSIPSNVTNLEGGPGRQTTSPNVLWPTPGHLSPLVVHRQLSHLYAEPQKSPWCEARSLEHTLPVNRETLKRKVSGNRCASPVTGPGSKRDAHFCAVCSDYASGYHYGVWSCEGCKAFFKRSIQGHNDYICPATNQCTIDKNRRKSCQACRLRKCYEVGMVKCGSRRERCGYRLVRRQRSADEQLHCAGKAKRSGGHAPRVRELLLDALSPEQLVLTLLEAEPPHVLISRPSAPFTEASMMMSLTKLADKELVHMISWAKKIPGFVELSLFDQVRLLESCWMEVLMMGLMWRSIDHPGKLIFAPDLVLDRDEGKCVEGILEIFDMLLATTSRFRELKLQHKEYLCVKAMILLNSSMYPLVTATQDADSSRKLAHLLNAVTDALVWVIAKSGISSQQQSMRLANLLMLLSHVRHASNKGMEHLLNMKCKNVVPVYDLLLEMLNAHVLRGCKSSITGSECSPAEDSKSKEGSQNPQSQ
# Summary of the method: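 Agonist mode cell assay in GripTite HEK293T cells expressing an ER-beta fusion that drives beta-lactamase from an Upstream Activator Sequence; 16 hr compound exposure at 37C, then 2 h LiveBLAzer B/G FRET substrate at room temperature, fluorescence read-out.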
# [16] = molecular target: Estrogen receptor beta (Homo sapiens) (UniProt Q92731); assay: qHTS assay to identify small molecule antagonists of the estrogen receptor beta (ER-beta) signaling pathway (AID 1259378; active = well fitted inhibition curve with a large enough effect in the signal ratio in the repeat runs, not every such curve was filed as active; the % refers to the signal ratio)
# Summary of the method: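 ER-beta-UAS-bla HEK293T (GripTite) cells in 2% charcoal-stripped FBS medium were preincubated 6 hr at 37C, dosed with compound, then stimulated with 1 nM E2 (final) for 16 hr; beta-lactamase reporter read by B/G FRET fluorescence after 2 hr substrate loading.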
# [17] = molecular target: Thyrotropin receptor (Homo sapiens) (UniProt P16473); assay: qHTS assay to identify small molecule antagonists of the thyroid stimulating hormone receptor (TSHR) signaling pathway (AID 1259385; calls by dose curve; note: nearly all actives have a fitted effect of over 20% in size)
# Thyrotropin receptor (Homo sapiens), sequence (P16473 whole entry, looked up): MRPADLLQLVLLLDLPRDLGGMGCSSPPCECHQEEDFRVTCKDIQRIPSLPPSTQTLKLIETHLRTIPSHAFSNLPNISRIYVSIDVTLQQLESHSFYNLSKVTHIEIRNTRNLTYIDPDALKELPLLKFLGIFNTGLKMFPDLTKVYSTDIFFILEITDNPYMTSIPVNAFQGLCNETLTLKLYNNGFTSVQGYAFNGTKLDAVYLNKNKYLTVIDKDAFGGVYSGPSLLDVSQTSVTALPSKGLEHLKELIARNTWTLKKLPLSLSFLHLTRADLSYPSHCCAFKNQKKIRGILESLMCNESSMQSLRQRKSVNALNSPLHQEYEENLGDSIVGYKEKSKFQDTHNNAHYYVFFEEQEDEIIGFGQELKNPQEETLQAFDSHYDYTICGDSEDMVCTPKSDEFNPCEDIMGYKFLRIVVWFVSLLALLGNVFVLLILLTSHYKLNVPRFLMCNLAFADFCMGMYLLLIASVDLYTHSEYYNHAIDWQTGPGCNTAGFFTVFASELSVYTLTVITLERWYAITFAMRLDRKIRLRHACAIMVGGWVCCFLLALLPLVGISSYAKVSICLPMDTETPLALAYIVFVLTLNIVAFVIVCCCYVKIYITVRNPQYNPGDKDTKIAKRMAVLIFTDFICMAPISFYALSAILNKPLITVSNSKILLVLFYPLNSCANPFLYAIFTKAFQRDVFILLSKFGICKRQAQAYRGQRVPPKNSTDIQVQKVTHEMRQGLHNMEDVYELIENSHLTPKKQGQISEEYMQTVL
# Summary of the method: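 TSHR-HEK293 cells were plated and held 18 h at 37C/5% CO2, then given compound plus Ro20-1724 and stimulated with TSH at 1.5 ng/mL final. After 30 min at room temperature, cAMP was detected with cAMP-d2/anti-cAMP-cryptate (1 h) by fluorescence.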
compound,measurement,setting,value
CCOC(=O)C1=NN(c2ccccc2)C(=O)C1,Potency,[1],inactive
same,Potency,[2],inactive
same,Potency,[3],inactive
same,outcome,[4],inactive
same,Potency,[5],inactive
same,Potency,[6],inactive
same,outcome,[7],inactive
same,Potency,[8],inactive
same,Potency,[9],inactive
same,Potency,[10],inactive
same,Potency,[11],inactive
same,Potency,[12],inactive
same,Potency,[13],inactive
O=C(c1ccccc1)c1ccc2n1CCC2C(=O)O (stereo not given),Potency,[1],inactive
same,Potency,[2],inactive
same,Potency,[14],inactive
same,Potency,[3],7.5 µM (active)
same,Potency,[5],inactive
same,Potency,[6],inactive
same,outcome,[7],inactive
same,Potency,[8],inactive
same,Potency,[9],inactive
same,Potency,[10],inactive
same,Potency,[11],inactive
CCCCCCCCCCCCCCCCCBr,"activity change, negative = cytotoxicity",[1],5.52% [at 19 µM]
same,"viability change, negative = cytotoxic",[2],-0.565% [at 19 µM]
same,"activity change, negative = inhibition",[3],6.57% [at 19 µM]
same,"activity change, negative = cytotoxicity",[4],0.135% [at 19 µM]
same,"viability change, negative = cytotoxic",[5],-1.63% [at 19 µM]
same,"viability change, negative = cytotoxic",[6],-1.98% [at 19 µM]
same,activity change,[7],-0.456% [at 18.9 µM]
same,"activity change, negative = inhibition",[8],-0.552% [at 19 µM]
same,activation,[15],-3.04% [at 19 µM]
same,"activity, negative = inhibition",[16],11.4% [at 19 µM]
same,"activity change, negative = cytotoxicity",[9],4.41% [at 19 µM]
same,"activity change, negative = cytotoxicity",[10],-0.948% [at 19 µM]
same,"activity change, negative = cytotoxicity",[11],-6.31% [at 19 µM]
CCN1CCC[C@H]1CNC(=O)c1c(OC)ccc(Br)c1OC,Potency,[1],inactive
same,Potency,[2],inactive
same,Potency,[14],inactive
same,Potency,[3],inactive
same,Potency,[6],inactive
same,outcome,[7],inactive
same,Potency,[8],inactive
same,Potency,[15],inactive
same,Potency,[16],inactive
same,Potency,[9],inactive
same,Potency,[10],inactive
same,Potency,[11],inactive
same,Potency,[17],inactive
CC(C)CC=O,Potency,[1],inactive
same,Potency,[2],inactive
same,Potency,[3],inactive
same,outcome,[4],inactive
same,Potency,[5],inactive
same,Potency,[6],inactive
same,outcome,[7],inactive
same,Potency,[8],inactive
same,Potency,[15],inactive
same,Potency,[16],inactive
same,Potency,[9],inactive
same,Potency,[10],inactive
same,Potency,[11],inactive
same,Potency,[13],inactive
CCCCOc1ccc(CC(=O)NO)cc1,Potency,[1],inactive
same,Potency,[2],inactive
same,Potency,[14],inactive
same,Potency,[3],inactive
same,outcome,[4],inactive
same,outcome,[7],inactive
same,Potency,[15],inactive
same,Potency,[9],inactive
same,Potency,[10],9.44 µM (active)
same,Potency,[13],inactive
same,Potency,[17],inactive
Cn1sccc1=O,Potency,[1],inactive
same,Potency,[2],inactive
same,Potency,[3],inactive
same,outcome,[4],inactive
same,Potency,[5],48.6 µM (active)
same,Potency,[6],27.3 µM (active)
same,outcome,[7],inactive
same,Potency,[8],12.2 µM (active) and 3.06 µM (active)
same,Potency,[9],inactive
same,Potency,[10],inactive
same,Potency,[11],inactive
same,Potency,[13],inactive
same,Potency,[17],inactive
CCCCCCOC(=O)CCC,Potency,[1],inactive
same,Potency,[2],inactive
same,Potency,[3],inactive
same,outcome,[4],inactive
same,Potency,[5],inactive
same,Potency,[6],inactive
same,outcome,[7],inactive
same,Potency,[8],inactive
same,Potency,[15],inactive
same,Potency,[16],inactive
same,Potency,[9],inactive
same,Potency,[11],inactive
same,Potency,[13],inactive
same,Potency,[17],inactive
CCCCCCCCCCCCCCCC(=O)OC/C=C(C)/C=C/C=C(C)/C=C/C1=C(C)CCCC1(C)C,Potency,[1],inactive
same,Potency,[2],inactive
same,Potency,[3],inactive
same,outcome,[4],inactive
same,Potency,[5],inactive
same,Potency,[6],inactive
same,outcome,[7],inactive
same,Potency,[9],inactive
same,Potency,[10],inactive
same,Potency,[11],inactive
same,Potency,[17],inactive
NC[C@H]1O[C@H](O[C@H]2[C@H](O)[C@@H](O[C@H]3O[C@H](CO)[C@@H](O)[C@H](N)[C@H]3O)[C@H](N)C[C@@H]2N)[C@H](O)[C@@H](O)[C@@H]1O,"activity change, negative = cytotoxicity",[1],2.35% [at 8.39 µM]
same,"viability change, negative = cytotoxic",[2],1.3% [at 8.39 µM]
same,Potency,[14],inactive
same,"activity change, negative = inhibition",[3],-0.959% [at 8.39 µM]
same,"viability change, negative = cytotoxic",[6],-30.1% [at 8.39 µM]
same,activity change,[7],1.6% [at 8.39 µM]
same,"activity change, negative = inhibition",[8],-24.7% [at 8.39 µM]
same,"activity change, negative = cytotoxicity",[9],1.81% [at 8.39 µM]
same,"activity change, negative = cytotoxicity",[10],5.67% [at 8.39 µM]
same,"activity change, negative = cytotoxicity",[11],0.386% [at 8.39 µM]
same,cAMP activity change,[13],"0.52% [at 8.39 µM, stronger effect = higher value]"
same,"activity change, negative = inhibition",[17],-7.09% [at 8.39 µM]

# From PubChem BioAssay (Tox21)
